According to ChEMBL document CHEMBL5308504, “Tm Shift (DSF) assay results for EUbOPEN Chemogenomics Library” (2023):
Several values for one entry are separate records, joined by “and”; a condition that tells them apart may be missing. Equal values may be shown once.

Columns and labels:
Conditions in all cases: Compound concentration 20.0 uM, Protein concentration 2.0 uM, Result type QC Liability
[1] = target: Tyrosine-protein kinase ABL1 (Homo sapiens) (UniProt P00519)
[2] = target: Cyclin-dependent kinase 2 (Homo sapiens) (UniProt P24941)
[3] = target: Casein kinase I isoform delta (Homo sapiens) (UniProt P48730)
[4] = target: Glycogen synthase kinase-3 beta (Homo sapiens) (UniProt P49841)
[5] = target: Mitogen-activated protein kinase 1 (Homo sapiens) (UniProt P28482)
[6] = target: T1, Aurora kinase A (Homo sapiens) (UniProt O14965)
T1 sequence (whole entry): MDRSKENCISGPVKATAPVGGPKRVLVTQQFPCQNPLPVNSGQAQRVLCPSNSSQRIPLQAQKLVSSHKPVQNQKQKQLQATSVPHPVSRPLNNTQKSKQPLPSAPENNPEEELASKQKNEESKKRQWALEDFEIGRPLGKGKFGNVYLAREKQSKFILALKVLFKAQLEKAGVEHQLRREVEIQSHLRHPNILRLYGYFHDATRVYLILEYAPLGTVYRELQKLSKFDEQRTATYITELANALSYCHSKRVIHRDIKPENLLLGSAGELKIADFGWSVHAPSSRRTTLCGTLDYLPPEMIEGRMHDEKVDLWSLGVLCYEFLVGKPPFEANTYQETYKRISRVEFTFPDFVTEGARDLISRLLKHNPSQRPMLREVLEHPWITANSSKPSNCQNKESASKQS

Chain of Tyrosine-protein kinase ABL1 (Homo sapiens) (P00519 whole entry): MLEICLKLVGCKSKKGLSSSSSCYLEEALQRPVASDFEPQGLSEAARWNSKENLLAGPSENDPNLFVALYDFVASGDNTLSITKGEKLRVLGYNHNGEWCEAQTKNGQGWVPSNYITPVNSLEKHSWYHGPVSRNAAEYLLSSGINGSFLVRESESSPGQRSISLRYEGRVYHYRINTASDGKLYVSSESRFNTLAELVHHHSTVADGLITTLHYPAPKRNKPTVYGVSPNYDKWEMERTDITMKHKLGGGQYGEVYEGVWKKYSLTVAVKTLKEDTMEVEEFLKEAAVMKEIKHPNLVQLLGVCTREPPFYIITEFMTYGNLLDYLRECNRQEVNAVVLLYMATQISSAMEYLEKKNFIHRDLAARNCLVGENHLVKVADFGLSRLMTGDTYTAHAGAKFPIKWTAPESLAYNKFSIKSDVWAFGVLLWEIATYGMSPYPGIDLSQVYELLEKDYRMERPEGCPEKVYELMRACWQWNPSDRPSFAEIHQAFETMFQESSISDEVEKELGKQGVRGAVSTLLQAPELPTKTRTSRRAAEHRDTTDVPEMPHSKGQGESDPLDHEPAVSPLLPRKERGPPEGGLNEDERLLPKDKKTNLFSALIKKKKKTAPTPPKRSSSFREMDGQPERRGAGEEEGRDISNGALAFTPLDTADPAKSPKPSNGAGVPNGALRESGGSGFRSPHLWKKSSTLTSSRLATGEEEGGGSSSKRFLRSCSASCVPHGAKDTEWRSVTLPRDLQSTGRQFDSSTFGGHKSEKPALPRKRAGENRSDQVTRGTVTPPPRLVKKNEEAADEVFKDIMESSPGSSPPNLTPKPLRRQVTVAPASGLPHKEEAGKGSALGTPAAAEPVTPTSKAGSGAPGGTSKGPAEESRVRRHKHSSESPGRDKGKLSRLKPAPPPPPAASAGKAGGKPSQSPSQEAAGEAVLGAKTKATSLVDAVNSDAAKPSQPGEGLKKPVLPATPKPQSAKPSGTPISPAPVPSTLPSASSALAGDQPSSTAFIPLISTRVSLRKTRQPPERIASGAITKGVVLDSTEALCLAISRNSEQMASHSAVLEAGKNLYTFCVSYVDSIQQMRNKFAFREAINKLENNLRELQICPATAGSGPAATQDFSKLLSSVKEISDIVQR
Chain of Casein kinase I isoform delta (Homo sapiens) (P48730 whole entry, looked up, canonical isoform): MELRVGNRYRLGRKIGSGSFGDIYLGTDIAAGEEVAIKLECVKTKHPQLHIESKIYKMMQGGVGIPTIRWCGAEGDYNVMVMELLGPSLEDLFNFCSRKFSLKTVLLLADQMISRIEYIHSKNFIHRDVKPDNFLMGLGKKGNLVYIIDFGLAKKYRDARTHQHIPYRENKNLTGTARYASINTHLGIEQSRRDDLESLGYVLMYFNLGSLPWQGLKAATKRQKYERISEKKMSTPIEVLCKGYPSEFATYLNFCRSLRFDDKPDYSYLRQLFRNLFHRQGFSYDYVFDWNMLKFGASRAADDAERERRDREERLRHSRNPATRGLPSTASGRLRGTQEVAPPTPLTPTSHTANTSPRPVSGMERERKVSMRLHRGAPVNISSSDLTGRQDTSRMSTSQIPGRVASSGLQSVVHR
Chain of Glycogen synthase kinase-3 beta (Homo sapiens) (P49841 whole entry, looked up): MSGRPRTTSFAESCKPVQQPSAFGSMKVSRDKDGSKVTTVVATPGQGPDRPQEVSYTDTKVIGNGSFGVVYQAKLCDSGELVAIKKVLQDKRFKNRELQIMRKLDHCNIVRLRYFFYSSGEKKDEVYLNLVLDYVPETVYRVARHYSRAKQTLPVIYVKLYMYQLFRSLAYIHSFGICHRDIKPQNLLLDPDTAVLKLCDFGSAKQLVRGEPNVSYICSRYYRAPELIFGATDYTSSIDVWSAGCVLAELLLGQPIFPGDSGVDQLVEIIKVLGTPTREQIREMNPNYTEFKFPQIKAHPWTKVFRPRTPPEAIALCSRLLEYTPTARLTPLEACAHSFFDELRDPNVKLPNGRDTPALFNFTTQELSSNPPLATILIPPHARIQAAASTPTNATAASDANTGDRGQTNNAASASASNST
Chain of Mitogen-activated protein kinase 1 (Homo sapiens) (P28482 whole entry): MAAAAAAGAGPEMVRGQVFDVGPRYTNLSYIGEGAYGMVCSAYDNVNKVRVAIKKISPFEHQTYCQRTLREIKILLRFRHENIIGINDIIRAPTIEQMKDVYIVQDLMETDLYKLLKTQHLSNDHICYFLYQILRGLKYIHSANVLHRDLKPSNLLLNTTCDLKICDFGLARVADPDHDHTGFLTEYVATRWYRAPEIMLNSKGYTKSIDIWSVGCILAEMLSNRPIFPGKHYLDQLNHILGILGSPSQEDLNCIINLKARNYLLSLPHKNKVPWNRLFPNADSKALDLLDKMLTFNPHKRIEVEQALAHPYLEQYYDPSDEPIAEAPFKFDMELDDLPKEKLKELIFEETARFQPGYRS

Structure (SMILES)	ΔTm [1]	ΔTm [2]	ΔTm [3]	ΔTm [4]	ΔTm [5]	ΔTm [6]
C[C@@H]1CCNC(=O)c2cc3ccc(C(=O)Nc4nc5ccccc5n4CCCN(C)C)cc3n21	1.4 °C	0.73 °C	2.87 °C	0.5 °C	0.36 °C	3.79 °C
Cn1cc(Nc2nccc(N3CC4CCC(C3)N4C(=O)[C@@H]3CC3(F)F)n2)cn1	1.98 °C	2.84 °C	0.33 °C	0.6 °C	0.56 °C	8.08 °C
CC1(C)C[C@@H]1C(=O)N/C(=C\CCCCSC[C@H](N)C(=O)O)C(=O)O	0.34 °C	0.8 °C	-0.09 °C	0.21 °C	-0.39 °C	-0.41 °C
O=C(NC[C@@H]1[C@H]2CN(C(=O)OCc3cc(C(F)(F)F)cc(C(F)(F)F)c3)C[C@@H]12)c1ccc2[nH]nnc2c1	-2.53 °C	-9.8 °C	0.69 °C	-10.5 °C	-10.3 °C	0.61 °C
Cc1c(NC(=O)COc2ccc(Cl)cc2C(=O)c2cc(F)cc(C(F)(F)F)c2)ccc(C(=O)O)c1F	-0.06 °C and 0.75 °C	0.5 °C and 0.58 °C	0.18 °C and 0.09 °C	1.73 °C and 2.32 °C	0.12 °C and 0.93 °C	-0.24 °C and -1.26 °C
COc1ncc(-c2cc(-c3ncc(CN4C[C@@H](C)O[C@@H](C)C4)o3)c3cn[nH]c3c2)cc1NS(C)(=O)=O	0.42 °C	0.2 °C	0.38 °C	-0.36 °C	0.18 °C	1.26 °C
O=c1[nH]c(CS[C@H]2CC[C@H](O)CC2)nc2cc(OCC3CC3)cc(F)c12	0.13 °C	0.95 °C	0.35 °C	0.78 °C	0.46 °C	-0.03 °C
O=C(N[C@H]1CCC[C@H](CO)C1)C1CCN(c2nc3cc(Cl)c(-c4ccc(Cl)cc4)cc3o2)CC1	1.38 °C	-3.19 °C	-6.76 °C	1.1 °C	-10.4 °C	-2.13 °C
Cc1cc(NC(=O)c2cccc(NC(=O)/C=C/CN(C)C)c2)ccc1Nc1nccc(-c2cccnc2)n1	3.79 °C	1.64 °C	4.02 °C	6.68 °C	1.52 °C	5.38 °C
CN(c1ccc(C(F)(F)F)cc1)S(=O)(=O)c1ccc(C(=O)Nc2nc(-c3ccccn3)cs2)cc1	7.05 °C	10.4 °C	5.15 °C	13.4 °C	1.92 °C	9.24 °C
CN1C(=O)Cc2ccc(-c3ccc(C[C@@H](C#N)NC(=O)[C@@H]4N[C@H]5CC[C@@H]4C5)c(F)c3)cc21	-0.52 °C	0.33 °C	0.17 °C	-0.31 °C	-0.2 °C	-0.07 °C
Cn1nc(-c2ccc(C(N)=O)cc2)c2ccccc2c1=O	0.66 °C	0.13 °C	0.57 °C	-0.19 °C	0.56 °C	0.43 °C
O=C(O)c1ccnc(N2CC(O)(c3ccc(OCc4c(-c5c(Cl)cccc5Cl)noc4C4CC4)cc3Cl)C2)c1	0.22 °C	-0.27 °C	0.41 °C	-0.81 °C	-0.58 °C	-1.95 °C
CN1CCc2cc(Nc3ncc(C(F)(F)F)c(NCc4cc[nH]n4)n3)ccc2C1	5.79 °C	7.99 °C	2.14 °C	6.33 °C	1.88 °C	11.3 °C
NCc1ccc(OCCCc2sc(-c3ccc4c(c3)/C(=N/Nc3nc5ccccc5s3)CCC4)nc2C(=O)O)cc1	0.43 °C	0.49 °C	-0.37 °C	-0.12 °C	-0.02 °C	1.25 °C
Cc1nc(-c2ccc(C(F)(F)F)cc2)sc1C(=O)NCc1ccc(OC(C)(C)C(=O)O)cc1	0.61 °C	0.76 °C	0.63 °C	-0.64 °C	0.34 °C	0.59 °C
COc1ccccc1Nc1nc(-c2nn(Cc3c(F)cc(OCCCO)cc3F)c3ccccc23)ncc1OC	0.26 °C	-0.43 °C	-0.21 °C	-0.64 °C	0.16 °C	-0.7 °C
Cc1cc(S(=O)(=O)N2CC(C)(C)c3cc(-c4ccc(C(F)(F)F)cc4)ccc32)ccc1OCC(=O)O	0 °C	-2.88 °C	-0.16 °C	-5.32 °C	-9.76 °C	-1.56 °C
O=C(O)c1ccc(CN2C[C@@H]3C[C@H]2CN3Cc2ccc(Oc3ccc(-c4ncco4)cc3)cc2)cc1	0.42 °C	0.83 °C	0.25 °C	-0.14 °C	0.14 °C	-0.18 °C
O=C(O)CCCN1CCC[C@H]1COc1ccc(Oc2ccc(Cl)cc2)cc1	0.14 °C	0.25 °C	-0.11 °C	-0.15 °C	-0.08 °C	-0.43 °C
NCC1CCC(CNc2nc(NCc3ccccc3OC(F)(F)F)ncc2[N+](=O)[O-])CC1 (stereo not given)	0.62 °C	-0.56 °C	0.19 °C	3.29 °C	-0.1 °C	1.01 °C
N=C(N)NCCC[C@H](NC(=O)CC1(CC(=O)N2CCN(C(c3ccccc3)c3ccccc3)CC2)CCCC1)C(=O)NCc1ccccc1	-0.53 °C	-1.78 °C	0.02 °C	-1.84 °C	-0.93 °C	-0.79 °C
CCCCC/C=C/C=C1/C(=O)C=C[C@@H]1C/C=C\CCCC(=O)O	-2.05 °C	-0.61 °C	-0.75 °C	-0.25 °C	-0.53 °C	-1.52 °C

Structure (SMILES)	ΔTm [1]	ΔTm [2]	ΔTm [3]	ΔTm [4]	ΔTm [5]	ΔTm [6]
Cn1c(C(=O)N[C@@H](CO)c2ccc(C(=O)O)cc2)cc2cc(Cl)ccc21	-0.2 °C	0.54 °C	0.58 °C	0.38 °C	-0.04 °C	0.34 °C
CO[C@H]1CC[C@H](N(c2cc(F)c(Oc3ncc(Cn4nccn4)cc3C(F)(F)F)cc2C(=O)O)C(=O)[C@H]2CC[C@H](C)CC2)CC1	-0.55 °C	-0.98 °C	-0.04 °C	-1.43 °C	0.48 °C	-0.75 °C
O=C(Nc1cccc(Nc2nccc(Nc3cccc(C(F)(F)F)c3)n2)c1)C1CC1	1.63 °C	1.44 °C	1.09 °C	3.86 °C	0.42 °C	–
CCN(C(=O)CO)[C@H]1CN(/C(=N\C#N)Nc2cccc(OC(F)F)c2)N=C1c1ccc(Cl)c(Cl)c1	0.46 °C	0.22 °C	0.23 °C	2.8 °C	-0.24 °C	0.87 °C
CS(=O)(=O)NCC[C@H](NC(=O)c1cncc2c1cnn2-c1ccc(F)cc1)c1ccnc(S(C)(=O)=O)c1	-0.12 °C	-0.17 °C	0.57 °C	-1.34 °C	0.26 °C	0.06 °C
COc1cc(-c2cn[nH]c2)ccc1C(=O)Nc1ccc2c(c1)CCNCC2	0.96 °C	0.47 °C	0.7 °C	-0.7 °C	0.38 °C	0.13 °C
Cc1c(NC(=O)c2ccc(C(C)(C)C)cc2)cccc1-c1cn(C)c(=O)c(Nc2ccc(C(=O)N3CCOCC3)cc2)n1	0.18 °C	-0.38 °C	0.35 °C	-2.28 °C	-1.15 °C	1.86 °C
CC(C)S(=O)(=O)c1ccccc1Nc1nc(N[C@@H]2CCCN(CCCCCCCNC(=O)COc3cccc4c3C(=O)N(C3CCC(=O)NC3=O)C4=O)C2)ncc1Cl (stereo not given in full)	8.06 °C	4.21 °C	3.26 °C	11.1 °C	3.07 °C	10.6 °C
O=C(CCCCCCc1ccccc1)c1ncc(-c2ccccn2)o1	0.19 °C	0.75 °C	0.19 °C	-0.85 °C	-0.04 °C	-0.34 °C
Cn1cnc(Cn2ccc3ccc(CNCc4[nH]c5ccccc5c4[C@H]4NC(=O)c5ccc(O)cc54)cc32)c1	0.28 °C	-0.58 °C	0.32 °C	-0.76 °C	0.91 °C	0.59 °C
COc1ccc(CSc2nnc(-c3ccc4ncsc4c3)o2)cc1C(F)(F)F	-6.63 °C	0.54 °C	-10.2 °C	-9.01 °C	-8.68 °C	1.22 °C
CN(C)CC#Cc1ccc2[nH]c3c(c2c1)-c1nc(N)ncc1CCC3	0.75 °C	-0.08 °C	3.05 °C	0.06 °C	0.46 °C	1.23 °C
CCOc1cc(CC(=O)N[C@@H](CC(C)C)c2ccccc2N2CCCCC2)ccc1C(=O)O	-0.58 °C	0.05 °C	-0.05 °C	0.38 °C	-0.15 °C	-0.16 °C
Cc1c(N2CCCC2)nc2ccc(Br)cc2c1C(=O)NC[C@H](CCC(=O)O)c1ccccc1Cl	-0.28 °C and -0.08 °C	-0.21 °C and 0.71 °C	-0.02 °C and 0.51 °C	-0.57 °C and -1.1 °C	-0.65 °C and 0.37 °C	-0.24 °C and -0.2 °C
CN(C(=O)c1ccccc1)c1ccc2c(c1)[nH]/c(=N\C(=O)c1ccc(Br)s1)n2CCC(N)=O	3.94 °C	0.69 °C	6.56 °C	0.89 °C	0.41 °C	3.75 °C
Cc1csc(S(=O)(=O)N(CC(C)C)c2cc3c(cc2OCc2ccc(C(=O)O)cc2)CCC3)n1	0.11 °C	-0.15 °C	-0.34 °C	0 °C	-0.27 °C	-0.4 °C
O=C1Nc2nc(-c3c(O)cccc3OCC3CC3)cc([C@@H]3CCCNC3)c2CO1	0.61 °C	2.37 °C	2.04 °C	1.54 °C	1.1 °C	-0.03 °C
O=C(O)c1cc(F)c2nc(N3[C@@H]4CC[C@H]3C[C@@H](OCc3c(-c5ccccc5OC(F)(F)F)noc3C3CC3)C4)sc2c1	0.23 °C	0.38 °C	0.11 °C	-5.45 °C	-0.82 °C	-8.04 °C
c1ccc(C(OC2CCN(CCCc3nnn[nH]3)CC2)c2ccccc2)cc1	0.21 °C	0.54 °C	-0.14 °C	0.65 °C	-0.05 °C	-0.34 °C
CN1CCN(C(=O)c2ccc(N(C)c3ncc(C(F)(F)F)c(N[C@@H]4CCC[C@@H]4C(N)=O)n3)cc2)CC1	-0.2 °C	0.48 °C	0.31 °C	0.51 °C	0.25 °C	-0.13 °C
CC(C)(O)CNC(=O)N1C(=O)N(c2cccc(C(F)(F)F)c2)C2=C(C(=O)CC2)[C@H]1c1ccc(C#N)cc1	0.05 °C	0.79 °C	0.12 °C	0.33 °C	-0.03 °C	0.08 °C
CC1(C)Cc2nc(C3CCCC3)c([C@@H](F)c3ccc(C(F)(F)F)cc3)c(C3CCCCC3)c2[C@@H](O)C1	0 °C	1.04 °C	0.11 °C	0 °C	0.06 °C	-0.24 °C
CC(C)(C)OC(=O)CN1C(=O)c2c(OCC(=O)O)cccc2Oc2ccc(C(F)(F)F)cc21	0.48 °C	0.55 °C	0.4 °C	1.17 °C	0.51 °C	-0.28 °C
